Drawing on ChEMBL document CHEMBL1961873, “Compounds: GSK PKIS; Assays: Nanosyn kinase panel” (2012), this text covers inhibition for six compounds.

Test [1] addresses Tyrosine-protein kinase Fer (Homo sapiens) (UniProt P16591). As to conditions: at 1 µM.
Test [2] addresses Tyrosine-protein kinase Fes/Fps (Homo sapiens) (UniProt P07332). The settings on record: at 0.1 µM.
Test [3] has the same target. The settings on record: at 1 µM.
Test [4] concerns the target Fibroblast growth factor receptor 1 (Homo sapiens) (UniProt P11362). As to conditions: at 0.1 µM.
The target is the same in test [5]. The settings on record: at 1 µM.
Test [6] has as its target Fibroblast growth factor receptor 2 (Homo sapiens) (UniProt P21802). As to conditions: at 0.1 µM.
For test [7] the target is unchanged. As to conditions: at 1 µM.
The target of test [8] is Fibroblast growth factor receptor 3 (Homo sapiens) (UniProt P22607). The settings on record: at 0.1 µM.
Test [9] has the same target. The settings on record: at 1 µM.
The target of test [10] is Fibroblast growth factor receptor 4 (Homo sapiens) (UniProt P22455). As to conditions: at 0.1 µM.
For test [11] the target is unchanged. As to conditions: at 1 µM.
Test [12] has as its target Tyrosine-protein kinase Fgr (Homo sapiens) (UniProt P09769). As to conditions: at 0.1 µM.
For test [13] the target is unchanged. The settings on record: at 1 µM.
Test [14] deals with Vascular endothelial growth factor receptor 1 (Homo sapiens) (UniProt P17948). The settings on record: at 0.1 µM.
Test [15] has the same target. The settings on record: at 1 µM.
Test [16] deals with Receptor-type tyrosine-protein kinase FLT3 (Homo sapiens) (UniProt P36888). The settings on record: at 0.1 µM.
Test [17] has the same target. As to conditions: at 1 µM.
In test [18] the test system is T1, Receptor-type tyrosine-protein kinase FLT3 (Homo sapiens), P36888 [D835Y].
T1 sequence (whole entry): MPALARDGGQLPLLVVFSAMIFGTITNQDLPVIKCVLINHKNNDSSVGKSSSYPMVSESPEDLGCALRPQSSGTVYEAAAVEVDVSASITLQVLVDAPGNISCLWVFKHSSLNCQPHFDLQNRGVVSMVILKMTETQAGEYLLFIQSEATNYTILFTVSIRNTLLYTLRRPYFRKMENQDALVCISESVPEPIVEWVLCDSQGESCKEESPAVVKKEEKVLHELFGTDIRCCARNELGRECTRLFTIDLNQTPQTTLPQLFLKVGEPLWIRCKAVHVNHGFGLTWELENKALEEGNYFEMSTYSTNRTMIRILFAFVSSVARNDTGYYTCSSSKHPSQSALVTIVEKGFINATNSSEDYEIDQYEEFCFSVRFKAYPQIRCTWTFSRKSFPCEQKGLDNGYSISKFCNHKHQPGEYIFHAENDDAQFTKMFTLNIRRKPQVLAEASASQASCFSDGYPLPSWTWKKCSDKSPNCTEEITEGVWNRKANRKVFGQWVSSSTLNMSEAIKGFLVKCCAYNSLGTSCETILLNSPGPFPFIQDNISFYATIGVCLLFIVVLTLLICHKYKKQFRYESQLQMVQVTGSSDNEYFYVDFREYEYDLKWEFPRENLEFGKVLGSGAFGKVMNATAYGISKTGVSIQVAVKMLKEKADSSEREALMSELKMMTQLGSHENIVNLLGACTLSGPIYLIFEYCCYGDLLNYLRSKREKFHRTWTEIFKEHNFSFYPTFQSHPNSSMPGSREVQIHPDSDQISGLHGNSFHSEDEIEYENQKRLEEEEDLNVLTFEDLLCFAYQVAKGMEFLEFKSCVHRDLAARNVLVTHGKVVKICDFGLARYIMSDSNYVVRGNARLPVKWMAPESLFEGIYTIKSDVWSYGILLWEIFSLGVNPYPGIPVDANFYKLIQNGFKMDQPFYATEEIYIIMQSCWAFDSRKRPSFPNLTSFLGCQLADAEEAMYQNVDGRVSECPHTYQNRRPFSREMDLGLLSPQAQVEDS
As to conditions: at 0.1 µM.

Test [19] addresses Non-receptor tyrosine-protein kinase TYK2 (Homo sapiens) (UniProt P29597). The settings on record: at 1 µM.
For test [20], the target named is T2, Tyrosine-protein kinase receptor TYRO3 (Homo sapiens) (UniProt Q06418).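 Note: reported percentages are averaged inhibition values of TYRO3 kinase activity.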
T2 sequence (whole entry): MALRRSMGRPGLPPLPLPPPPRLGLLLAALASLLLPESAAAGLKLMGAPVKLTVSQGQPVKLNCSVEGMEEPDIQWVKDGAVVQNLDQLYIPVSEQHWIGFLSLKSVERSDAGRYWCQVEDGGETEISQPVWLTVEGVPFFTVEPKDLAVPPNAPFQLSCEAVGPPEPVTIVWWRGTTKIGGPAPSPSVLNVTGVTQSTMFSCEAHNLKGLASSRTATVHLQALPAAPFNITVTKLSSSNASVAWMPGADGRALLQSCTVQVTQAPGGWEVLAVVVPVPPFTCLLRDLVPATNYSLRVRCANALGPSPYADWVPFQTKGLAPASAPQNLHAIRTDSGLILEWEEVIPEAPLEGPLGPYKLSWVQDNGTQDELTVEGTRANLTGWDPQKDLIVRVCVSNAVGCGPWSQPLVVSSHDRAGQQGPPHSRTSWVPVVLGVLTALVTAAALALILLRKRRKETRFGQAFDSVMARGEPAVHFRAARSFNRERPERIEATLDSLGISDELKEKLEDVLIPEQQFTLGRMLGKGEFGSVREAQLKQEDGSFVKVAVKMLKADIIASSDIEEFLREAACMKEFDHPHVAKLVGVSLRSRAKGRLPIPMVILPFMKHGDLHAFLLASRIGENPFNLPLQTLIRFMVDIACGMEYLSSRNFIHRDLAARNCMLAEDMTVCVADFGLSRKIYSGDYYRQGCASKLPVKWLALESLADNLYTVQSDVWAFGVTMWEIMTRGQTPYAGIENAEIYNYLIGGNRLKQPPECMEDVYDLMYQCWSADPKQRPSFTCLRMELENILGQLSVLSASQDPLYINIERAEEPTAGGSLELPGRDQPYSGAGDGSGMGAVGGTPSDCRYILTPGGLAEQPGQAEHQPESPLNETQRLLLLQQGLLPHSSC
As to conditions: at 0.1 µM.

Chain of Tyrosine-protein kinase Fer (Homo sapiens) (P16591 whole entry, looked up): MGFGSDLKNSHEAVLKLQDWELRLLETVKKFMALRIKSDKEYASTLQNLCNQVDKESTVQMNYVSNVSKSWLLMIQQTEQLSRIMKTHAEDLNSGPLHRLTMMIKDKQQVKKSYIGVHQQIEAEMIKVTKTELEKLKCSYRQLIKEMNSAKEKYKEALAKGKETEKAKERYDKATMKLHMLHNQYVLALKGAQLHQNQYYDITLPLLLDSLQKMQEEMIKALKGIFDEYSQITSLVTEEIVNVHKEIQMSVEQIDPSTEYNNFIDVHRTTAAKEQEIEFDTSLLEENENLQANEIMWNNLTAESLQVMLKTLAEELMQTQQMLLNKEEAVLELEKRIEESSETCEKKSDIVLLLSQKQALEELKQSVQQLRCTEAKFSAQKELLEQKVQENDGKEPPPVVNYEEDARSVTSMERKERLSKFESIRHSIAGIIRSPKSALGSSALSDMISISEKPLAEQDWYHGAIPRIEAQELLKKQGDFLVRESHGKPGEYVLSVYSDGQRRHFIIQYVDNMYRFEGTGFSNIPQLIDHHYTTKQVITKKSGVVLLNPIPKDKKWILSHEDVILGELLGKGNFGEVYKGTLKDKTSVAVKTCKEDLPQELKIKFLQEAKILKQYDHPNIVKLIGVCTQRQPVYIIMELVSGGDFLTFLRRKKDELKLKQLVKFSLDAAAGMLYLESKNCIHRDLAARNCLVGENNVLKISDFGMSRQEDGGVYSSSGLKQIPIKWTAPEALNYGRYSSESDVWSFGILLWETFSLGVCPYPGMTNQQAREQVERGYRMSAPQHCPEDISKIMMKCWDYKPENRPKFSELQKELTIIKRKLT
Chain of Tyrosine-protein kinase Fgr (Homo sapiens) (P09769 2-529 limits assumed): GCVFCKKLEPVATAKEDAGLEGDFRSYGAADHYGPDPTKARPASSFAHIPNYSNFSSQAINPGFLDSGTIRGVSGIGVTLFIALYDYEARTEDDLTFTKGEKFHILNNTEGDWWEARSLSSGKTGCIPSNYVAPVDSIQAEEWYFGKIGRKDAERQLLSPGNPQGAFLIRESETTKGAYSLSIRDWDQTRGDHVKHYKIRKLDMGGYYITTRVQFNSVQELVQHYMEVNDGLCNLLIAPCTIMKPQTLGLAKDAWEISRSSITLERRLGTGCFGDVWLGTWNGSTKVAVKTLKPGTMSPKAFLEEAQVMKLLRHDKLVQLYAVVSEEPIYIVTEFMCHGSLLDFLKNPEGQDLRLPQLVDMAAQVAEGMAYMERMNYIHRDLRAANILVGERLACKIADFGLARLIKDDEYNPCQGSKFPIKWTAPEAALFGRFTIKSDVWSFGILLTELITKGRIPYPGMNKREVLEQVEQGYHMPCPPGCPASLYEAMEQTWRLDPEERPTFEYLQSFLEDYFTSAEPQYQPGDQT
Chain of Fibroblast growth factor receptor 2 (Homo sapiens) (P21802 22-821 limits assumed): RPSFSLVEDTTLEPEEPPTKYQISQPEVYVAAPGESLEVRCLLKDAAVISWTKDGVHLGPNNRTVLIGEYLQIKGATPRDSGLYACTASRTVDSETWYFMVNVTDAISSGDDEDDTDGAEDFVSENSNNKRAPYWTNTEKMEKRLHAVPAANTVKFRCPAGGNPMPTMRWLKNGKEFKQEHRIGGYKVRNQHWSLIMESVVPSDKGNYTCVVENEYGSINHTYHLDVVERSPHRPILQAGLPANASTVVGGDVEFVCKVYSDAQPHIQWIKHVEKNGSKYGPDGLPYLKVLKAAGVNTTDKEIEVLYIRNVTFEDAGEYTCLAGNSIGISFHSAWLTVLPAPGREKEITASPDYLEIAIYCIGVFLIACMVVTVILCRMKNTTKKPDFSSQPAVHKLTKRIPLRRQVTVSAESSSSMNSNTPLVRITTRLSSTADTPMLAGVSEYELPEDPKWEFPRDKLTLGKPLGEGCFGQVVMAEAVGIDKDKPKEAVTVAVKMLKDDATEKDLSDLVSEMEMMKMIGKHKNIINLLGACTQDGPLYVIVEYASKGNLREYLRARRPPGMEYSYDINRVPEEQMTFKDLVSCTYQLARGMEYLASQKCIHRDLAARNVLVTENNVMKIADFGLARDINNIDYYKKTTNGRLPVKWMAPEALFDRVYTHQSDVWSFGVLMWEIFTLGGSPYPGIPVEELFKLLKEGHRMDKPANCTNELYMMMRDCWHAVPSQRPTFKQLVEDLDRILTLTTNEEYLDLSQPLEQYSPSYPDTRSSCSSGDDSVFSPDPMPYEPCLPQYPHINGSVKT
Chain of Fibroblast growth factor receptor 1 (Homo sapiens) (P11362 22-822 limits assumed): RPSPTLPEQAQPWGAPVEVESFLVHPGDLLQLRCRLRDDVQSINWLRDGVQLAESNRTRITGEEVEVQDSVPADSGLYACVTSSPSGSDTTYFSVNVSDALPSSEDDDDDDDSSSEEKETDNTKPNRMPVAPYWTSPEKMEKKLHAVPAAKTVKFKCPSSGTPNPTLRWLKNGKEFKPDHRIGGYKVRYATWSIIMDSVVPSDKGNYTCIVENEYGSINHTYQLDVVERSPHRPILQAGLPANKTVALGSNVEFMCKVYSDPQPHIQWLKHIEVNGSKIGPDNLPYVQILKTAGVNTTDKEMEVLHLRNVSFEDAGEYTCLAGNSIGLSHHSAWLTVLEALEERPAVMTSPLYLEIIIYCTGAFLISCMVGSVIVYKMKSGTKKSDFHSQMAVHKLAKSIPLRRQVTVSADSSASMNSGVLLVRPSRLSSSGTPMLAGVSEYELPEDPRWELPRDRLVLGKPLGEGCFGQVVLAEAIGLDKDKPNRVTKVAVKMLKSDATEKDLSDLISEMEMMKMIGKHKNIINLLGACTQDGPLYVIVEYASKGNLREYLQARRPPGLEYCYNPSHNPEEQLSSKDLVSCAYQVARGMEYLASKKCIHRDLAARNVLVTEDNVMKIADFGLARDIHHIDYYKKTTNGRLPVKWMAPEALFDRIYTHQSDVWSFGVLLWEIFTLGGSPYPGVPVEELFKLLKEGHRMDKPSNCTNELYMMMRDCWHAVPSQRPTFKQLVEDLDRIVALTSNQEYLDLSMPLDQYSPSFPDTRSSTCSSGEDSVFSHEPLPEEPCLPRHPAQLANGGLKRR
Chain of Vascular endothelial growth factor receptor 1 (Homo sapiens) (P17948 whole entry): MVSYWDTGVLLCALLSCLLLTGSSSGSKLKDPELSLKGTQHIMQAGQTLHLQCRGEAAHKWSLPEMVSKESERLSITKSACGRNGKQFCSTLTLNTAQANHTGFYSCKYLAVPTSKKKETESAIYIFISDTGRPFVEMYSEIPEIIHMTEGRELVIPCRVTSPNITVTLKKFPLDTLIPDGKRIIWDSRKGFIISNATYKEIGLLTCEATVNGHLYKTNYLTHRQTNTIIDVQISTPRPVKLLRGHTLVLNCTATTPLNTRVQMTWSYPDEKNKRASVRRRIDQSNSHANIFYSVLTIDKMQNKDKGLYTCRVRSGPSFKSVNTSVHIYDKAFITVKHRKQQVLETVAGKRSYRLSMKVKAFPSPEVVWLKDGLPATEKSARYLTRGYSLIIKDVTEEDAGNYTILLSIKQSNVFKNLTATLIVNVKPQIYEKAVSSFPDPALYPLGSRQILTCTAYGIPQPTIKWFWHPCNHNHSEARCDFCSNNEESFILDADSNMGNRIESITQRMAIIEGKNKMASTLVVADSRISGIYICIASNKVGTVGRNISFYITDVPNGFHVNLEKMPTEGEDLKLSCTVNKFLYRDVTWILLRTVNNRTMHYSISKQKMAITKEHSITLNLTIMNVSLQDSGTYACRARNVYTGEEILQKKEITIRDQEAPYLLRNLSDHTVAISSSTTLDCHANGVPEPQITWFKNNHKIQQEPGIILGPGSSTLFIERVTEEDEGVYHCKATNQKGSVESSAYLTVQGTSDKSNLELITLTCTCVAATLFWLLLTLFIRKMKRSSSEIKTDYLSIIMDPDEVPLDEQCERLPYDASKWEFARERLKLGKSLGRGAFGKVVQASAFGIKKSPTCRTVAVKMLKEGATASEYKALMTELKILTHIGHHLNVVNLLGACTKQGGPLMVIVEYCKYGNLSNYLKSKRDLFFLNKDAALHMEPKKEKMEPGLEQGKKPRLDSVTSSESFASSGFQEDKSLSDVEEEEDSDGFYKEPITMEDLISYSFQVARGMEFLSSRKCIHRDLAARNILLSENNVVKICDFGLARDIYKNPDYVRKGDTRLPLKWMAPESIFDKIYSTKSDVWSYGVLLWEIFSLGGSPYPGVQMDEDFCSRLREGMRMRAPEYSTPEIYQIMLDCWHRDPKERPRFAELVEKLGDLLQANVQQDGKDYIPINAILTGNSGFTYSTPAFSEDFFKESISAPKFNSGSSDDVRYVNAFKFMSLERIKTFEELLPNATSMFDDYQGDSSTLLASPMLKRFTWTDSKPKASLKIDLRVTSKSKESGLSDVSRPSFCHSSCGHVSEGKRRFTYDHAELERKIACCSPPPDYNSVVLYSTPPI
Chain of Fibroblast growth factor receptor 4 (Homo sapiens) (P22455 22-802 limits assumed): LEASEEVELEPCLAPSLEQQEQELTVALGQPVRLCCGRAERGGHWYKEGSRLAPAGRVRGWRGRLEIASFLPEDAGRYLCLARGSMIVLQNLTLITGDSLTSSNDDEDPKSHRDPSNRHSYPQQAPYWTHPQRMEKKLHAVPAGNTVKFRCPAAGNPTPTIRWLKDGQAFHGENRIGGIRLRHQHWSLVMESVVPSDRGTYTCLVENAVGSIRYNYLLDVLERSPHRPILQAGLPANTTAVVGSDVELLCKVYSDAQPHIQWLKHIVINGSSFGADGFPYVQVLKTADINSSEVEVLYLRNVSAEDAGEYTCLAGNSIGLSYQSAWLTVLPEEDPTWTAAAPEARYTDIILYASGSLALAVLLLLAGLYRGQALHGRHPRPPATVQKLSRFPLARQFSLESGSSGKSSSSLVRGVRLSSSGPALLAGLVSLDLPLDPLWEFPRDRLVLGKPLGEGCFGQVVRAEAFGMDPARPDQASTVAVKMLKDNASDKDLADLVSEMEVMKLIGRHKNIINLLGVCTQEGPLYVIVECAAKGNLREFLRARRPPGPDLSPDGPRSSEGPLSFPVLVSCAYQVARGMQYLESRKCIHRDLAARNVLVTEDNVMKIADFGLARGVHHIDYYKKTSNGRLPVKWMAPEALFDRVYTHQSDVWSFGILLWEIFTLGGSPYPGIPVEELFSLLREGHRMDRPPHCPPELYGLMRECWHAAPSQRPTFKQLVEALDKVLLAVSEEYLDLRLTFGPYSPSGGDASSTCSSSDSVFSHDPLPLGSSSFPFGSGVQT

As for `CC1=C(C(=O)Nc2ccc3[nH]ncc3c2)C(c2ccc(F)cc2)NC(=O)N1` (stereo not given), the inhibition was 2.17% in test [1]; 0.59% in test [2]; 0.3% in test [3]; -0.9% in [4]; 6.58% in test [5]; 3.51% in [6]. For the same compound, the inhibition was 18.4% in test [7]; 4.3% in test [8]; 14.7% in [9]; 1.22% in test [10]; 7.73% in test [11]; 0.15% in test [12]. In addition, the inhibition was 0.7% in test [13]; -0.38% in [14]; 2.35% in [15]; 0.82% in [16]; 0.62% in test [17]; -0.62% in test [18]. Besides, the results for the inhibition in [19] and in test [20] were 26.3% and 1.55%, respectively.

For the compound `COc1cccc(-n2ncc3c(N/N=C/c4cccc(F)c4)ncnc32)c1`, the inhibition is 3.05% in [1]; 1.31% in test [2]; 0.83% in test [3]; -2.97% in test [4]; -3.18% in test [5]; -3.24% in [6]. For the same compound, the inhibition was -0.48% in test [7]; 0.54% in test [8]; -0.4% in [9]; -3.35% in [10]; -5.17% in test [11]; 7.31% in test [12]. The inhibition is 32.6% in test [13]; -0.74% in [14]; 3.31% in test [15]; 0.44% in test [16]; 6.78% in test [17]; 9.42% in test [18]. Moreover, the results for the inhibition in [19] and in test [20] were -0.15% and 3.08%, respectively.

Regarding `Nc1nc(-c2ccccn2)c(-c2ccc3ncccc3n2)s1`, the inhibition in [1] stood at 6.59%; in test [2], 2.12%; in [3] it was 3.07%; in test [4] it was 7%; in test [5], 5.84%; in test [6], 3.92%. Besides, the inhibition in test [7] is 7.02%; in [8] it was 5.15%; in [9] it was 4.97%; in test [10], -1.61%; in test [11], 0.28%; in test [12], 1.09%. Besides, the inhibition is 2.08% in test [13]; 0.57% in test [14]; 5.82% in test [15]; 8.03% in test [16]; 2.99% in [17]; -0.61% in test [18]. In addition, the inhibition in test [19] was -1.33%; in test [20], 1.89%.

For `COc1cc(C=NNc2ncnc3c2cnn3-c2ccccc2)ccc1O`, the inhibition in [1] was 4.88%; in [2] it was 2.59%; in [3], 4.03%; in test [4], 1.01%; in test [5], 3.72%; in test [6] it was 3%. Also, the inhibition came out at 9.48% in [7]; 2.91% in test [8]; 7.58% in test [9]; 4.25% in [10]; 3.32% in [11]; 12.8% in test [12]. The inhibition amounted to 49.6% in test [13]; 3.24% in [14]; 15.1% in test [15]; 15.6% in test [16]; 54.6% in test [17]; 17.7% in test [18]. Besides, the figures for the inhibition in test [19] and in test [20] were 0.57% and 5.56%, respectively.

`O=C1NC(=O)C(c2ccc(Cl)cc2)=C1Nc1ccc(Cl)c(C(=O)O)c1`: the inhibition in test [1] was 1.58%; in [2], -3.1%; in test [3], -3%; in test [4], -0.91%; in test [5], 2.2%; in test [6], -2.69%. Further, the inhibition is 2.13% in test [7]; 1.31% in test [8]; 2.66% in [9]; -0.4% in test [10]; 1.95% in test [11]; 0.15% in [12]. Also, the inhibition was 2.1% in test [13]; 0.79% in test [14]; 2.99% in test [15]; -0.57% in [16]; 1.93% in test [17]; -7.38% in test [18]. For the same compound, the inhibition in [19] is 0.43%; in test [20], -0.81%.

`Fc1cccc(COc2ccc(Nc3ncnc4sc(-c5cccs5)cc34)cc2Cl)c1`: the inhibition was determined as 9.05% in [1]; 0.45% in [2]; 0.01% in [3]; 4.36% in test [4]; 5.02% in [5]; 2.92% in test [6]. Also, the inhibition in test [7] amounted to 3.32%; in test [8], 0.4%; in [9] it was 6.81%; in test [10] it was 0.35%; in [11] it was 3.41%; in test [12] it was 1.43%. Moreover, the inhibition is 3.69% in test [13]; -0.58% in [14]; 3.56% in test [15]; 0.38% in [16]; 3.27% in test [17]; -2.12% in test [18]. Moreover, the inhibition came out at 1.15% in [19] and 0.54% in [20].
